# Where “and” joins values, the source holds several entries; their conditions need not be identical. Equal values may be shown once. Records with an inconclusive call do not appear. The source holds several records for some structures; these can differ, active in one and inactive in another. Calls of active or inactive are those of the source. Rule for the calls: active = hit-call score of the fitted dose curve at least 0.9, where 1 is the maximum; inconclusive = response in the unintended direction; inactive = score below 0.9.
# Tests used:
# [1] = molecular target: Peroxisome proliferator-activated receptor gamma (Homo sapiens) (UniProt P37231); assay: NVS_NR_hPPARg: NovaScreen (NVS) Nuclear Receptor Binding Assay for human Peroxisome Proliferator-activated Receptor gamma (PPARg) (AID 2283370)
# Chain of Peroxisome proliferator-activated receptor gamma (Homo sapiens) (P37231 whole entry, looked up): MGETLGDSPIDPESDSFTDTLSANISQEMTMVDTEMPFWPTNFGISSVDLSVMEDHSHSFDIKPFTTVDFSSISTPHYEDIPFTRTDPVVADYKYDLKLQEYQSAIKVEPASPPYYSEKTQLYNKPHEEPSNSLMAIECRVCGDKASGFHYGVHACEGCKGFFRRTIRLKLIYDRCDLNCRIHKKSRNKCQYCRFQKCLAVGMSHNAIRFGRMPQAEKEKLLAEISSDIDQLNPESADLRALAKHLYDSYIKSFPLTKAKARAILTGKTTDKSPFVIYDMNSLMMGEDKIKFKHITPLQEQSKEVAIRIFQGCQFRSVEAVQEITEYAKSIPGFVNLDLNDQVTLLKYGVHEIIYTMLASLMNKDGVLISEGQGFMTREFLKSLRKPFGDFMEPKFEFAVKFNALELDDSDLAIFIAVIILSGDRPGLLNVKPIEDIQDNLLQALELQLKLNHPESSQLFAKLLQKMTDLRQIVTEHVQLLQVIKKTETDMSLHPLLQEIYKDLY
# How it was run: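 FP read-out, 2 h post-dose, cell-free extracted receptor protein. Signal loss vs DMSO negative control = binding activity. Single-conc duplicate HTS at 25 uM; concentration-response follow-up for actives.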
# [2] = molecular target: guinea pig Sigma Receptor, Non-selective Binding, SIGMAR1 (gene 100135589) (UniProt Q60492); assay: NVS_OR_gSIGMA_NonSelective: NovaScreen (NVS) Nuclear Receptor Binding Assay for guinea pig Sigma Receptor, Non-selective Binding (AID 2283367)
# Chain of guinea pig Sigma Receptor, Non-selective Binding, SIGMAR1 (gene 100135589) (Q60492 whole entry, looked up): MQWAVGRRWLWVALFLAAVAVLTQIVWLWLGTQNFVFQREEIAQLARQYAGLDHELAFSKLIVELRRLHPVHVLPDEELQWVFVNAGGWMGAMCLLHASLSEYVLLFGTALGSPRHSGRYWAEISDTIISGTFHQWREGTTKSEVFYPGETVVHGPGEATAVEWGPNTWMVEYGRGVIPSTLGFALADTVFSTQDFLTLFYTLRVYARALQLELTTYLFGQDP
# How it was run: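 Membranes from guinea pig brain incubated with radioligand and test chemical for 1 h, then filtered and scintillation-counted. Duplicate primary testing at 25 uM, with concentration-series follow-up for actives.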
# [3] = molecular target: human Adenosine Transporter (Adot), SLC29A1 (gene 2030) (UniProt Q99808); assay: NVS_TR_hAdoT: NovaScreen (NVS) Transporter Assay for human Adenosine Transporter (Adot) (AID 2283368)
# Chain of human Adenosine Transporter (Adot), SLC29A1 (gene 2030) (Q99808 whole entry, looked up): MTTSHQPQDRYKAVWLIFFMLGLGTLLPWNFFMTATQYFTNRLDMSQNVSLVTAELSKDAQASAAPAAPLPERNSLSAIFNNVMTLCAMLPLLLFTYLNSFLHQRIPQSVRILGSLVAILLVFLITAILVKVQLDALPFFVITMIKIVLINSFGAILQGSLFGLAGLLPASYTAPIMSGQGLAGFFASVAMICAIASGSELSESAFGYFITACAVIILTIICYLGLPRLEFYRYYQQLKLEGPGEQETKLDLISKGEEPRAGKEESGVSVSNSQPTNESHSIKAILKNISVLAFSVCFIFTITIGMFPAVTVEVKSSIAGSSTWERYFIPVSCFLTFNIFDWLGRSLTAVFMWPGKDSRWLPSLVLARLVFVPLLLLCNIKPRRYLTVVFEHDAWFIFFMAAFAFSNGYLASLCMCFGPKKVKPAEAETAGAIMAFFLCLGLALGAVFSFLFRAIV
# How it was run: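 Binding displacement on U937 extracted protein, read 1 h post-dose by filtration and scintillation counting. Primary duplicate test at 25 uM, then singleton concentration series with 50 uM top; DMSO baseline.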
# [4] = tested on: guinea pig Dopamine Transporter (DAT), gene 100714898; assay: NVS_TR_gDAT: NovaScreen (NVS) Transporter Assay for guinea pig Dopamine Transporter (DAT) (AID 2283369);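 note: active compounds lower bound radioligand signal relative to DMSO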
# How it was run: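 Cell-free striatal membrane prep (guinea pig), 2 h exposure, filtration + scintillation readout of radioligand binding. Single-point 25 uM duplicate; actives rerun singleton, top conc 50 uM.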
# [5] = molecular target: human Dopamine Transporter (DAT), SLC6A3 (gene 6531) (UniProt Q01959); assay: NVS_TR_hDAT: NovaScreen (NVS) Transporter Assay for human Dopamine Transporter (DAT) (AID 2283374);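 note: activity means loss of bound radioligand signal relative to DMSO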
# Chain of human Dopamine Transporter (DAT), SLC6A3 (gene 6531) (Q01959 whole entry, looked up): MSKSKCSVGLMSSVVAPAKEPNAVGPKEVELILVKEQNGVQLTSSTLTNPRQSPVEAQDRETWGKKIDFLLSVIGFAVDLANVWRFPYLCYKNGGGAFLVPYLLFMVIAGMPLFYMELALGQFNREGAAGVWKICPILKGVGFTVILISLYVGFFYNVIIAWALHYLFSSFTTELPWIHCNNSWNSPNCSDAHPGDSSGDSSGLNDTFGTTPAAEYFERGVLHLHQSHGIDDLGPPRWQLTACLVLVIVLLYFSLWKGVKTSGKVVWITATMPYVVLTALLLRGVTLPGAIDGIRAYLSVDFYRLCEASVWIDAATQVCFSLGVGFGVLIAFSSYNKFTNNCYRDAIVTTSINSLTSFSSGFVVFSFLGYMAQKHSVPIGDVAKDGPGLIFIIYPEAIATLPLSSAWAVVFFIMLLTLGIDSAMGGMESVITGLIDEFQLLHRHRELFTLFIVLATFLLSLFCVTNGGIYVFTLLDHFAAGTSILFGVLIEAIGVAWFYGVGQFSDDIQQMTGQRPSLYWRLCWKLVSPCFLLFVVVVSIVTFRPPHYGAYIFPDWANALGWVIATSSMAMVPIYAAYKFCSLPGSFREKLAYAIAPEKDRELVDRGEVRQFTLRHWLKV
# How it was run: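 hDAT membranes + tritiated/iodinated radioligand, competitive displacement; 1 h; filter scintillation readout. Single conc 25 uM (duplicate), then conc-response for actives. DMSO = negative control.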
# [6] = molecular target: rat Serotonin Transporter (SERT), Slc6a4 (gene 25553) (UniProt P31652); assay: NVS_TR_rSERT: NovaScreen (NVS) Transporter Assay for rat Serotonin Transporter (SERT) (AID 2283375)
# Chain of rat Serotonin Transporter (SERT), Slc6a4 (gene 25553) (P31652 whole entry, looked up): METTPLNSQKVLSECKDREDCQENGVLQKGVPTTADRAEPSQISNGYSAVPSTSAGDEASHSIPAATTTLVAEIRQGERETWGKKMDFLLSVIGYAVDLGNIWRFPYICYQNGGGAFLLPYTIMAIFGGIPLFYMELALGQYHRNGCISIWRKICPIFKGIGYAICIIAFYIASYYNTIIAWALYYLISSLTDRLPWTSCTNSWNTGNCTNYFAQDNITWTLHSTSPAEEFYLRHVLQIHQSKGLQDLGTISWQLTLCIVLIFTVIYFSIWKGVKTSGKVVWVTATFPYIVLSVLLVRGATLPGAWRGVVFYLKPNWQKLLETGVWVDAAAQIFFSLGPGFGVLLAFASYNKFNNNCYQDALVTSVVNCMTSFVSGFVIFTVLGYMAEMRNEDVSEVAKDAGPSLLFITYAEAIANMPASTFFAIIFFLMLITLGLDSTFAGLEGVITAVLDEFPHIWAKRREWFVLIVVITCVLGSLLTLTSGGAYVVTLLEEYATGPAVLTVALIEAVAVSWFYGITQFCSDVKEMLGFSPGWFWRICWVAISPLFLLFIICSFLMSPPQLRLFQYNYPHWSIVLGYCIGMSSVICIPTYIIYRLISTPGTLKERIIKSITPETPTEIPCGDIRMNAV
# How it was run: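 Radioligand displacement, filter scintillation readout; rat forebrain membrane prep, 1 h post-dose. Single-conc 25 uM duplicate screen, then concentration-response on actives. Loss of signal vs DMSO baseline.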
# [7] = molecular target: human Norepinephrine Transporter (NET), SLC6A2 (gene 6530) (UniProt P23975); assay: NVS_TR_hNET: NovaScreen (NVS) Transporter Assay for human Norepinephrine Transporter (NET) (AID 2283377);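 note: cell-free membrane protein extracted from CHO cells expressing human NET; displacement of radioligand from human NET seen as loss of scintillation signal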
# Chain of human Norepinephrine Transporter (NET), SLC6A2 (gene 6530) (P23975 whole entry, looked up): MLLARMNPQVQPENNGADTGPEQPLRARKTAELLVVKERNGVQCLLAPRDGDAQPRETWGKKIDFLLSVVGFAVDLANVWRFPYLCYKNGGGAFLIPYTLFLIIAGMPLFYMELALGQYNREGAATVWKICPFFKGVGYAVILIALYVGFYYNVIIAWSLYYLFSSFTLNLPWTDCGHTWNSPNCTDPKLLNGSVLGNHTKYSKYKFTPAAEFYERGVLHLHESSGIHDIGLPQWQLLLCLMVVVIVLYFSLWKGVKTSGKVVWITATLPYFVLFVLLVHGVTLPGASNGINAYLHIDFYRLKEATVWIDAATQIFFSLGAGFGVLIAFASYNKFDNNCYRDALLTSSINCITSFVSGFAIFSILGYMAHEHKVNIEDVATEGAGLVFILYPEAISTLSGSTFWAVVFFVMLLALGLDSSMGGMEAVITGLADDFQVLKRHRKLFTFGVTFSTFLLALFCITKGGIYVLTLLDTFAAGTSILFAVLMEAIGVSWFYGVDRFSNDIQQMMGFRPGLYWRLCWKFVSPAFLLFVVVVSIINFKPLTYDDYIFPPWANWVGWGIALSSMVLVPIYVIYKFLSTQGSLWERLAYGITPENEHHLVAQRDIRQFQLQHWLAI
# How it was run: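 CHO cell extracts expressing the transporter; tritiated or iodinated tracer displaced competitively; filtration plus scintillation readout at 1 h. Single-point duplicates at 25 uM, concentration series for follow-up; activity = signal drop relative to DMSO.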
# [8] = molecular target: mouse Estrogen Receptor alpha (Era), Esr1 (gene 13982) (UniProt P19785); assay: NVS_NR_mERa: NovaScreen (NVS) Nuclear Receptor Binding Assay for mouse Estrogen Receptor alpha (Era) (AID 2283378);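 note: hit means loss of bound radioligand signal relative to DMSO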
# Chain of mouse Estrogen Receptor alpha (Era), Esr1 (gene 13982) (P19785 whole entry, looked up): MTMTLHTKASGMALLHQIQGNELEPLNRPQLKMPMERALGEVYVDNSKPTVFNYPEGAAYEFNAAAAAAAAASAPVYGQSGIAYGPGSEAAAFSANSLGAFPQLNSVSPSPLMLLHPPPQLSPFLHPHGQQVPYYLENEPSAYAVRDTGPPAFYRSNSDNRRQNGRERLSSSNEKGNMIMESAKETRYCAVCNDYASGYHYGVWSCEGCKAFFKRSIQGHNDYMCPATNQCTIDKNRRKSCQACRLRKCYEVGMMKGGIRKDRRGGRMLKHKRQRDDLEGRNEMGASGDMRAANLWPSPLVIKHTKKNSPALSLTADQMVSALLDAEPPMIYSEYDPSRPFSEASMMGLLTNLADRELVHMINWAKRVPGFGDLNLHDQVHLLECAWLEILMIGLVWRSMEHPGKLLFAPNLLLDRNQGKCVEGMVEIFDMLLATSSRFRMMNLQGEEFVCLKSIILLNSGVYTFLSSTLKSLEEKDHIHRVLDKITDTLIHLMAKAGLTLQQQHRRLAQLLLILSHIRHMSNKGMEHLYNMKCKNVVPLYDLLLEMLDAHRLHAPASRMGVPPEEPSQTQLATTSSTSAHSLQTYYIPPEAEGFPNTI
# How it was run: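 Filter scintillation counts of bound radioligand, measured 18 h post-dose, gave the readout; decreased signal relative to DMSO controls indicated displacement from mouse Era. Primary screen ran in duplicate at 25 uM; active chemicals were retested across concentrations.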
# [9] = molecular target: Agonist Androgen Response Element (ARE), AR (gene 367) (UniProt P10275); assay: OT_AR_ARELUC_AG_1440: Odyssey Thera (OT) 24-hour CHO-K1 Luciferase Assay for Agonist Androgen Response Element (ARE) (AID 2283379)
# Chain of Agonist Androgen Response Element (ARE), AR (gene 367) (P10275 whole entry, looked up): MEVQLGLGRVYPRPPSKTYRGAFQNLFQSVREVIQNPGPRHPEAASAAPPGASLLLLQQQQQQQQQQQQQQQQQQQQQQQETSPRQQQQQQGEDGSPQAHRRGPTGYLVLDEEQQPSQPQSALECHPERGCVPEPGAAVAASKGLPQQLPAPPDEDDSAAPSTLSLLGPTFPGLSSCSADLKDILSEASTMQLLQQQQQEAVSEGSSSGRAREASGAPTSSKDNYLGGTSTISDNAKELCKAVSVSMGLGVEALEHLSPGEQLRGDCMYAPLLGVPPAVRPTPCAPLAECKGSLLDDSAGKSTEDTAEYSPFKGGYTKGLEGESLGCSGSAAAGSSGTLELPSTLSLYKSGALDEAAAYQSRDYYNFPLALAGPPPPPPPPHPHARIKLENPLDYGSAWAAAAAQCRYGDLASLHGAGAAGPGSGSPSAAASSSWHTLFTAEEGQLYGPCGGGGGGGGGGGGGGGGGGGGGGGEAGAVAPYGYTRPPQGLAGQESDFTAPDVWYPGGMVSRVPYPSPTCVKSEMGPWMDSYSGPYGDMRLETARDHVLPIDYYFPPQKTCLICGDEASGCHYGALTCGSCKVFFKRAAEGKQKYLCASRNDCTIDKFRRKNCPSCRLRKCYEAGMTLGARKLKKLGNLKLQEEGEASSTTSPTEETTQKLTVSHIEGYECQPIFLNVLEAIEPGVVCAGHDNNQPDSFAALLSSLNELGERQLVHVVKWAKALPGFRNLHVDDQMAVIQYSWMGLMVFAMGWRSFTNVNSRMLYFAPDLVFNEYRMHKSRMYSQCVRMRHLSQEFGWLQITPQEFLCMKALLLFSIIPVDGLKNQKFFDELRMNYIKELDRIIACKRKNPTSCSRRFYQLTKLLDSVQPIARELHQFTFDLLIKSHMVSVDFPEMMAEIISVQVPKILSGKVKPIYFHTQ
# How it was run: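 Gain-of-signal reporter endpoint: cells (CHO-K1, hamster) are treated 24 h, luciferin/ATP reagent added, and luminescence compared with DMSO baseline.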
# [10] = tested on: rat Norepinephrine Transporter (NET), gene 83511; assay: NVS_TR_rNET: NovaScreen (NVS) Transporter Assay for rat Norepinephrine Transporter (NET) (AID 2283373)
# How it was run: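 Competitive radioligand displacement at the rat NET using forebrain membrane preparations, 1 h incubation, filter-based scintillation readout. Primary testing in duplicate at a single 25 uM concentration; confirmed actives retested across concentrations.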
compound,measurement,setting,value
CCCCCCCCCCO[C@@H]1O[C@H](CO)[C@@H](O)[C@H](O)[C@H]1O,outcome,[1],inactive
O=C(c1ccc(OCCN2CCCCC2)cc1)c1c(-c2ccc(O)cc2)sc2cc(O)ccc12,AC50,[2],4.67 µM (active)
same,AC50,[3],14.6 µM (active)
same,AC50,[4],2.14 µM (active)
same,AC50,[5],1.76 µM (active)
same,AC50,[6],9.25 µM (active)
same,AC50,[7],0.366 µM (active)
CC/C(=C(\c1ccccc1)c1ccc(OCCN(C)C)cc1)c1ccccc1,AC50,[2],0.491 µM (active)
same,AC50,[4],3.1 µM (active)
same,outcome,[1],inactive
same,AC50,[5],6.98 µM (active)
same,AC50,[7],3.85 µM (active)
CN1CCc2cccc3c2[C@H]1Cc1ccc(O)c(O)c1-3,outcome,[1],inactive
same,AC50,[8],0.309 µM (active)
COc1cc(OC)c2ccc(=O)oc2c1,outcome,[1],inactive
same,outcome,[9],inactive
CCOC(=O)C=Cc1ccccc1,outcome,[5],inactive
same,AC50,[7],25 µM (active)
O=C(O)CS,outcome,[1],inactive
CC(C)Cc1ccccc1,outcome,[6],inactive
CC1=CCC(C(C)(C)O)CC1 (configuration not stated),outcome,[1],inactive
same,outcome,[9],inactive
CC(C)(C)C1CCC(O)CC1 (configuration not stated),outcome,[1],inactive
C[C@]12CC[C@@H]3c4ccc(O)cc4CC[C@H]3[C@@H]1CC[C@@H]2O,AC50,[4],1.74 µM (active)
same,outcome,[1],inactive
same,AC50,[5],0.17 µM (active)
CC(=O)Oc1c(C)c(C)c2c(c1C)CC[C@@](C)(CCC[C@H](C)CCC[C@H](C)CCCC(C)C)O2,outcome,[1],inactive
CCCCCCCCCCCCN1CCOCC1,outcome,[1],inactive
CNC(=C[N+](=O)[O-])NCCSCc1ccc(CN(C)C)o1,outcome,[1],inactive
[Cl][Dy]([Cl])[Cl],AC50,[4],17.4 µM (active)
O=C(O)c1ccccc1O,outcome,[1],inactive
[O-]/[N+](=N\O)c1ccccc1,outcome,[1],inactive
CCCCCC1CCC(=O)O1 (configuration not stated),outcome,[1],inactive
NC(=O)c1cccnc1,outcome,[1],inactive
CCCCCCCCOS(=O)(=O)O,outcome,[1],inactive
CC(C)(C)c1ccc(S)cc1,outcome,[1],inactive
same,AC50,[8],10.6 µM (active)
C1CCCNCC1,outcome,[1],inactive
CCCCCCCCCCCCS,outcome,[1],inactive
CCCO[Si](OCCC)(OCCC)OCCC,outcome,[1],inactive
CC(C)CCCC(C)(C)O,outcome,[1],inactive
C=C(C)C(=O)OCCC(C)OC(=O)C(=C)C (configuration not stated),AC50,[1],20.1 µM (active)
C#C[C@]1(O)CC[C@H]2[C@@H]3CCc4cc(O)ccc4[C@H]3CC[C@@]21C,AC50,[4],1.32 µM (active)
same,AC50,[1],15.6 µM (active)
same,outcome,[1],inactive
same,AC50,[10],5.14 µM (active)
same,AC50,[5],0.463 µM (active)
same,AC50,[6],2.39 µM (active)
same,AC50,[7],514 nM (active) and 517 nM (active) and 623 nM (active)
CCC(=O)OCC=Cc1ccccc1,AC50,[5],29.2 µM (active)
CC(C)(O)CCc1ccccc1,AC50,[4],25 µM (active)
same,outcome,[5],inactive
CCCCCCOc1ccc(O)cc1,outcome,[1],inactive
same,AC50,[8],0.174 µM (active)
same,outcome,[9],inactive
CC1=CCC(=C(C)C)CC1,outcome,[1],inactive
CC(=O)Nc1cc(S(=O)(=O)O)cc2cc(S(=O)(=O)O)c(N=Nc3ccccc3)c(O)c12,outcome,[1],inactive

# Reference: PubChem BioAssay (EPA / NIEHS)
